High-throughput results from PubChem BioAssay.
Abeta rescue – A-beta toxicity reversal in yeast. Potency, µM (titrated, usually from 46.1 µM), most hits filed as activators. 0.063% of 410,000 active. yeast expressing A-beta42, growth rescue, OD600, 48 h; response scale: 0% DMSO, 100% iron-clioquinol control; note: nearly all actives have a fitted effect of over 55% in size
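Yeast growth medium received pinned compounds, then yeast cells expressing toxic A-beta were added; plates incubated at 30 C for 48 hr. Growth read as absorbance at 600 nm, normalized to DMSO and equimolar FeCl3 plus clioquinol controls.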
TDP43 rescue – inhibitors of TDP-43 toxicity in yeast. Potency, µM (highest dose often 46.1 µM), without a hit: at the highest dose growth rescue (activation), actives largely listed as activators. TDP-43 expressing yeast growth rescue, BacTiter-Glo, 24 h. 1.8% of 410,000 active; note: % of control where 0% means no effect; nearly all actives have a fitted effect of over 50% in size
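Yeast cells expressing TDP-43 under galactose induction are exposed to compounds for 24 hr at 30 deg C. BacTiter-Glo luminescence measures growth, so protective compounds score as activators.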
aSyn rescue – alpha-synuclein toxicity inhibition in yeast. Yeast expressing alpha-synuclein, growth rescue, BacTiter-Glo, 24 h. Potency, µM (titrated, usually from 46.1 µM), for inactives: top-dose growth rescue (activation), usual class: activators. 0.14% of 370,000 active. AID 652106; note: % of control where 0% means no effect; nearly all actives have a fitted effect of over 65% in size
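Galactose-induced alpha-syn yeast (OD600=0.02, raffinose-pregrown) + pinned cpd, 24 hr, 30 deg C; growth by BacTiter-Glo luminescence. Growth restoration scores as activation.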
Mm-Cpn inhibitor – inhibitors of Methanococcus maripaludis chaperonin TRiC (MmCpn); 0.031% of 330,000 active; purified Mm-Cpn ATPase, ADP Transcreener TR-FRET; Potency, µM (top dose mostly 76.9 µM), for inactives: at the top dose activity, negative = inhibition, usual class: inhibitors; note: % is set by controls: 0 for no effect and ±100 for the full control effect; nearly all actives have a fitted effect of over 80% in size
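25 nM Mm-CPN + cpd, 10 min 37°C; + 10 uM ATP, 30 min 37°C; buffer 30 mM Tris pH 7.4, 100 mM KCl, 5 mM MgCl2, 1 mM DTT; Transcreener ADP HTRF detection 30 min RT.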
ClpP mod – qHTS Assay for Activators of ClpP; purified B. subtilis ClpP, FRET peptide cleavage, 20 min; 1.9% of 340,000 active; AID 651965, 2013; ATP-dependent Clp protease proteolytic subunit (Bacillus subtilis (strain 168)), P80244; Potency, µM (series often up to 57.5 µM), without a hit: top-dose activity change, negative = active; active = well fitted falling curve with a large enough effect; inconclusive = small, poorly fitted or top-dose-only effect; inactive = no such curve, though single readings can be large or run the other way; note: the source files actives as falling curves though it sought activators and does not explain the sign; nearly all actives have a fitted effect of over 65% in size
Target sequence (P80244 whole entry, looked up): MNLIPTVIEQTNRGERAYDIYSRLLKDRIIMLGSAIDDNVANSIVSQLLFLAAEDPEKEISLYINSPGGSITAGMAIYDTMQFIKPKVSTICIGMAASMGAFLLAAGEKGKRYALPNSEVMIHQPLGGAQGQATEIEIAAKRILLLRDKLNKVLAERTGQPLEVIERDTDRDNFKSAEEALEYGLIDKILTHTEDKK
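FRET quenching reversal measured ClpP activation: 10 microg/mL B. subtilis ClpP at pH 8 with the FRET-FV decapeptide, read at 430 nm after 320 nm excitation. The 20-min minus 0-min signal was scaled between DMSO/no-enzyme wells and ADEP (5.8 microM final).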
FUS suppressor – rescues growth of FUS-expressing yeast; S. cerevisiae FUS-expressing, growth rescue, OD600, 24 h; Potency, µM (highest dose often 76.6 µM), usual class: activators; 0.24% of 390,000 active; AID 1347120;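 note: plate controls were DMSO vehicle for no effect and reference control for full effect; nearly all actives have a fitted effect of over 55% in size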
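Galactose (2%) drives FUS expression in yeast precultured in raffinose; seeding density OD 0.005. Test compounds incubated 24hr at 30C and 99% humidity before absorbance at 600 nm was measured.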
ClpP inh valid – validation of B. subtilis ClpP protease hits (inhibitors). shares compounds with ClpP mod. purified B. subtilis ClpP, FRET-FV substrate cleavage, 20 min. Potency, µM (titrated, usually from 57.5 µM), inactives show at the top dose activity change, negative = inhibition, hits mostly inhibitors. 40% of 470 active; note: % is set by controls: 0 for no effect and ±100 for the full control effect; nearly all actives have a fitted effect of over 70% in size
Starred values were filed as active, the others as inactive; [ ] = another dose, or the depositor's remark. An excerpt weighted towards active compounds, which were near 3.6% of everything screened. Unless noted, calls come from the whole dose curve; as a rule, active = well fitted curve in the direction sought with a large enough effect; inconclusive = small, poorly fitted or top-dose-only effect, or another doubt; inactive = no such curve, though single readings can be large; an effect the other way counts as inactive or inconclusive. Potency is the fitted concentration of half-maximal effect.

COc1ccc(CCC(=O)NCCc2csc(-c3ccc(C(F)(F)F)cc3)n2)cc1 was read as Abeta rescue inactive, TDP43 rescue -10%, aSyn rescue -4%, ClpP mod 6% and FUS suppressor inactive.
`O=[N+]([O-])c1nn(-c2ccc3c(c2)OCCO3)n(O)c1=NCc1ccccc1Cl` gave Abeta rescue inactive, TDP43 rescue -3%, aSyn rescue 12%, Mm-Cpn inhibitor 1%, ClpP mod -3% and FUS suppressor inactive.
`COc1ccc(C(=O)N2c3ccc(C)cc3C(C)(c3ccccc3)CC2(C)C)cc1` (stereo not drawn) gave Abeta rescue inactive, TDP43 rescue -12%, ClpP mod -6% and FUS suppressor inactive.
Screening CCOc1ccc(NC(=O)c2cc3c(-c4ccccc4F)nn(C)c3s2)cc1 returned Abeta rescue inactive, TDP43 rescue 8%, ClpP mod 188%, FUS suppressor inactive and ClpP inh valid inconclusive.
O=C(COc1ccccc1Cl)NCC1(N2CCOCC2)CCCCC1 was read as Abeta rescue inactive, TDP43 rescue -11%, ClpP mod 0% and FUS suppressor inactive.
COc1ccccc1CN(Cc1c(Cl)cccc1Cl)S(=O)(=O)c1ccc(Br)cc1 was read as Abeta rescue inactive, TDP43 rescue 15%, ClpP mod 1% and FUS suppressor inactive.
Screening Cc1nn(C(C)C(=O)N2CCN(c3ccccn3)CC2)c(=O)c2cc3occc3n12 (stereo not drawn) returned Abeta rescue inactive, TDP43 rescue 3%, aSyn rescue -3%, ClpP mod -11% and FUS suppressor inactive.
For Cc1ccc(C(=O)N2CCN3C(=O)c4ccccc4C23c2ccccc2)cc1 (stereo not drawn) the results were Abeta rescue inactive, TDP43 rescue 2%[9.22 µM], aSyn rescue 5%, Mm-Cpn inhibitor -9% and FUS suppressor inactive.
For COc1ccc(N(Cc2cccs2)C(=O)c2ccco2)cc1 the results were Abeta rescue inactive, TDP43 rescue inconclusive, ClpP mod 1% and FUS suppressor inactive.
For COc1ccc2oc(=O)c(C(=O)Oc3ccc(NC(C)=O)cc3)cc2c1 the results were Abeta rescue inactive, TDP43 rescue -8%, aSyn rescue -2%, Mm-Cpn inhibitor 1%, ClpP mod 82%, FUS suppressor inactive and ClpP inh valid 5%.
CC(C)[C@@H]1Cc2[nH]c(=O)[nH]c(=O)c2[C@H](c2ccc(F)cc2)O1 was read as Abeta rescue inactive, TDP43 rescue 21%, aSyn rescue -5%, ClpP mod 1% and FUS suppressor inactive.
COc1nc(-c2ccc(C)cc2)ccc1-c1noc(-c2cccnc2)n1 was read as Abeta rescue inactive, TDP43 rescue 15%, aSyn rescue 2%, Mm-Cpn inhibitor -3%, ClpP mod inconclusive, FUS suppressor inactive and ClpP inh valid 19µM*.
